About 83,000 compounds went through this panel and 20% of them were active in at least one assay; those are over-represented in the sample as a whole.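 Step 1: grow cells in 96-well plates. Step 2: add test compound at a single concentration. Step 3: incubate 48 h. Step 4: record percent growth.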 Activity calls are given as the source filed them. Rule for the calls: active = growth percent below 10; inactive = the rest.
Columns and labels:
Assay in all cases: NCI-60 one-dose screen, 48 h (100 = growth as untreated, 0 = no growth, -100 = all killed)
Conditions in all cases: 10 µM unless noted
SK-MEL-2 melanoma = system: SK-MEL-2 melanoma
EKVX NSCLC = system: EKVX NSCLC
SN12C renal = system: SN12C renal
UO-31 renal = system: UO-31 renal
TK-10 renal = system: TK-10 renal
ACHN renal = system: ACHN renal
CAKI-1 renal = system: CAKI-1 renal
MOLT-4 leukemia = system: MOLT-4 leukemia
CCRF-CEM leukemia = system: CCRF-CEM leukemia
A498 renal = system: A498 renal

Measured: growth

CC(C)(C)c1ccc(C(=O)Nc2sc3c(c2C(N)=O)CCC(=O)C3)cc1
active: SK-MEL-2 melanoma 2.34% | EKVX NSCLC 5.58% | SN12C renal -1.37% | UO-31 renal -99.6% | TK-10 renal -33.9% | ACHN renal -98.6% | CAKI-1 renal -74.9% | MOLT-4 leukemia 4.19%

Cc1c(C)c2c(c(C)c1NC(=O)/C=C\C(=O)O)CCC(C)(CCCC(C)CCCC(C)CCCC(C)C)O2 (centres undefined)
inactive: SK-MEL-2 melanoma 27% | EKVX NSCLC 74.3% | SN12C renal 50.6% | UO-31 renal 37.2% | TK-10 renal 43.6% | ACHN renal 45.5% | CAKI-1 renal 46.8% | CCRF-CEM leukemia 13.6% | MOLT-4 leukemia 33.9%

O=c1[nH]nc(-c2ccc(Cl)cc2)cc1Cc1ccccc1
inactive: SK-MEL-2 melanoma 101% | EKVX NSCLC 86% | SN12C renal 103% | UO-31 renal 61.7% | TK-10 renal 109% | ACHN renal 92.7% | A498 renal 110% | CCRF-CEM leukemia 81.6% | MOLT-4 leukemia 79.6%

O=C(/C=C/C12c3ccccc3C(c3ccccc31)C1C(=O)NC(=O)C12)c1ccc(Cl)cc1 (centres undefined)
active: SK-MEL-2 melanoma -7.61% | SN12C renal -14.4% | UO-31 renal -55.2% | ACHN renal -44.8%
inactive: EKVX NSCLC 17.8% | TK-10 renal 12.6% | CAKI-1 renal 33.6% | CCRF-CEM leukemia 11.5% | MOLT-4 leukemia 11.1%

Cl.Fc1c[c-]c(-c2ccccn2)c(F)c1.[Pt].c1ccc([PH+](c2ccccc2)c2ccccc2[PH+](c2ccccc2)c2ccccc2)cc1
active: SK-MEL-2 melanoma -82.1% | EKVX NSCLC -94.8% | SN12C renal -81.3% | UO-31 renal -98.8% | TK-10 renal -87.2% | ACHN renal -100% | CAKI-1 renal -90.5% | CCRF-CEM leukemia -43.6% | MOLT-4 leukemia -28.3%

C=CC(=O)N[C@@H](Cc1ccc(-c2cc(Cl)cc(Cl)c2)cc1)[C@@H](O)[C@H](O)C(=O)O
inactive: SK-MEL-2 melanoma 97% | EKVX NSCLC 93% | SN12C renal 95.7% | UO-31 renal 84% | TK-10 renal 99.3% | ACHN renal 100% | CAKI-1 renal 91.6% | CCRF-CEM leukemia 105% | MOLT-4 leukemia 93.3%

O=C(NCCN1CCC(O)CC1)c1cc2c(o1)C(=O)c1ccccc1C2=O
active: SK-MEL-2 melanoma -66.1% | EKVX NSCLC -76.8% | SN12C renal -88.1% | UO-31 renal -98.9% | TK-10 renal -91.8% | ACHN renal -89.2% | CAKI-1 renal -97.1% | CCRF-CEM leukemia 2.16% | MOLT-4 leukemia -4.13%

Cc1ccc(S(=O)(=O)NN/C(N)=N\S(=O)(=O)c2cc(C)c(Cl)cc2SCc2ccccc2)cc1
inactive: SK-MEL-2 melanoma 86.9% | EKVX NSCLC 107% | SN12C renal 101% | UO-31 renal 77.9% | TK-10 renal 130% | ACHN renal 93.6% | A498 renal 91% | CCRF-CEM leukemia 74.1% | MOLT-4 leukemia 61.3%

O=c1cc(-c2ccc(OCc3ccccc3)cc2)oc2c(I)c(OCc3ccccc3)cc(OCc3ccccc3)c12
inactive: SK-MEL-2 melanoma 113% | EKVX NSCLC 109% | SN12C renal 101% | UO-31 renal 80% | TK-10 renal 96.5% | ACHN renal 98.5% | CAKI-1 renal 84.2% | CCRF-CEM leukemia 97.8% | MOLT-4 leukemia 113%

N=C(N)c1ccc(-c2ccc(-c3ccc(Cl)cn3)s2)cc1
active: CCRF-CEM leukemia 3.3% | MOLT-4 leukemia 4.73%
inactive: SK-MEL-2 melanoma 99.8% | EKVX NSCLC 65.8% | SN12C renal 10.2% | UO-31 renal 57.6% | TK-10 renal 91.9% | ACHN renal 12% | CAKI-1 renal 63.2%

NS(=O)(=O)c1cn(-c2ncnc3nc[nH]c23)ccc1=O
inactive: SK-MEL-2 melanoma 95.4% | EKVX NSCLC 97.8% | SN12C renal 92.4% | UO-31 renal 78.2% | TK-10 renal 94.5% | ACHN renal 99.2% | A498 renal 89.1% | CCRF-CEM leukemia 94.1% | MOLT-4 leukemia 99.5%

Cc1c(Cl)cccc1NS(=O)(=O)c1ccccc1
inactive: SK-MEL-2 melanoma 132% | EKVX NSCLC 114% | SN12C renal 103% | UO-31 renal 90.4% | TK-10 renal 104% | ACHN renal 98.4% | CAKI-1 renal 116% | CCRF-CEM leukemia 124% | MOLT-4 leukemia 102%

COc1ccc(C2CC(c3ccccc3)=NN2c2nc(C)c(C(C)=O)s2)cc1 (centres undefined)
inactive: SK-MEL-2 melanoma 98.4% | EKVX NSCLC 94.6% | SN12C renal 105% | UO-31 renal 77.4% | TK-10 renal 110% | ACHN renal 95.5% | CAKI-1 renal 86.6% | MOLT-4 leukemia 102%

COc1cc2c(c(OC)c1OC)C(=O)/C(=C/c1cc(C)c(O)c(C)c1)S2
inactive: SK-MEL-2 melanoma 43.6% | EKVX NSCLC 43.9% | SN12C renal 45.6% | UO-31 renal 33% | TK-10 renal 59.2% | ACHN renal 45.8% | CAKI-1 renal 26.3% | MOLT-4 leukemia 33.9%

COc1cc(-c2cc(-c3ccc(Nc4nc(Nc5ccccc5)nc(Nc5ccc(Cl)cc5)n4)cc3)nc(N)n2)cc(OC)c1OC
inactive: SK-MEL-2 melanoma 59.5% | EKVX NSCLC 59.4% | SN12C renal 70.7% | UO-31 renal 43.1% | TK-10 renal 91.3% | ACHN renal 59.7% | CAKI-1 renal 60.7% | CCRF-CEM leukemia 28.2% | MOLT-4 leukemia 38.4%

O=[N+]([O-])c1ccc(-c2cc3c(Nc4ccc(OCc5cccc(Cl)c5)c(Cl)c4)ncnc3s2)cc1
inactive: SK-MEL-2 melanoma 79.4% | EKVX NSCLC 68.4% | SN12C renal 85.1% | UO-31 renal 59.9% | TK-10 renal 70.1% | ACHN renal 63.3% | A498 renal 72.3% | CCRF-CEM leukemia 52.2% | MOLT-4 leukemia 47.5%

COC1(CC[C@@H](C)COC2OC(CO)C(O)C(O)C2O)O[C@H]2C[C@H]3[C@@H]4CC=C5C[C@@H](OC6OC(CO)C(OC7OC(C)C(O)C(O)C7O)C(O)C6OC6OC(C)C(O)C(O)C6O)CC[C@]5(C)[C@H]4CC[C@]3(C)[C@H]2[C@@H]1C (some centres undefined)
active: SK-MEL-2 melanoma -71% | EKVX NSCLC 4.85% | SN12C renal -64.7% | UO-31 renal -65.4% | TK-10 renal -60.4% | ACHN renal -87.4% | CAKI-1 renal -76.5% | CCRF-CEM leukemia -95.2% | MOLT-4 leukemia -99.1%

Cc1[nH]c(-c2nc3ccccc3[nH]2)c(C)c1C(=O)NNc1ccc(Cl)cc1
inactive: SK-MEL-2 melanoma 103% | EKVX NSCLC 94.2% | SN12C renal 90.7% | UO-31 renal 72.5% | TK-10 renal 106% | ACHN renal 102% | CAKI-1 renal 80.2% | CCRF-CEM leukemia 94.6% | MOLT-4 leukemia 81.6%

O=C1CCC(N2C(=O)c3cccc(NCCCC4CCN(CCNC(=O)c5cc6c(o5)C(=O)c5ccccc5C6=O)CC4)c3C2=O)C(=O)N1 (centres undefined)
inactive: CCRF-CEM leukemia 21% | MOLT-4 leukemia 21.8%
active: SK-MEL-2 melanoma -46.4% | EKVX NSCLC -61.8% | SN12C renal -95.4% | UO-31 renal -72.9% | TK-10 renal -70.6% | ACHN renal -92.4% | CAKI-1 renal -26.4%

O=C1Nc2ccccc2/C1=N/N=C/c1ccsc1
inactive: SK-MEL-2 melanoma 107% | EKVX NSCLC 90.9% | SN12C renal 95.3% | UO-31 renal 74.8% | TK-10 renal 137% | ACHN renal 102% | CAKI-1 renal 92% | CCRF-CEM leukemia 101% | MOLT-4 leukemia 103%

CCn1c(Sc2nnc(Nc3ccccc3)s2)nc2c1c(=O)n(C)c(=O)n2C
inactive: SK-MEL-2 melanoma 130% | EKVX NSCLC 86.5% | SN12C renal 96.4% | UO-31 renal 73% | TK-10 renal 146% | ACHN renal 91% | CAKI-1 renal 93.9% | CCRF-CEM leukemia 117% | MOLT-4 leukemia 110%

COc1cc(CNC(=O)/C=C/C=C/c2ccc3c(c2)OCO3)ccc1OCc1cn(-c2ccc(Cl)c(Cl)c2)nn1
inactive: EKVX NSCLC 13.1% | SN12C renal 34.1% | UO-31 renal 45.5%
active: SK-MEL-2 melanoma -37.3% | TK-10 renal -11.4% | ACHN renal -51% | CAKI-1 renal -17% | MOLT-4 leukemia -12.2%

COc1ccc2c(c1)/C(=C\c1sc(=S)[nH]c1O)C(C(=O)O)=N2
inactive: SK-MEL-2 melanoma 99.4% | EKVX NSCLC 93.6% | SN12C renal 100% | UO-31 renal 82.6% | TK-10 renal 108% | ACHN renal 99.8% | CAKI-1 renal 86.2% | MOLT-4 leukemia 103%

Cc1ccc(O)c(C(=O)c2ccccc2Cl)c1
inactive: SK-MEL-2 melanoma 112% | EKVX NSCLC 87.7% | SN12C renal 103% | UO-31 renal 79.7% | TK-10 renal 98.4% | ACHN renal 94.8% | CAKI-1 renal 84.2% | CCRF-CEM leukemia 115% | MOLT-4 leukemia 94.8%

CN(C)CN1CCN(c2ccc3nc(-c4ccc5nc(-c6ccc(C(F)(F)F)cc6)[nH]c5c4)[nH]c3c2)CC1
inactive: SK-MEL-2 melanoma 52% | EKVX NSCLC 79% | SN12C renal 64.4% | UO-31 renal 131% | TK-10 renal 130% | ACHN renal 79.3% | CAKI-1 renal 73.6% | CCRF-CEM leukemia 38.6% | MOLT-4 leukemia 44.2%

CC(=O)c1cc2c(o1)C(=O)c1ccccc1C2=O
active: SK-MEL-2 melanoma -69.4% | EKVX NSCLC -81% | SN12C renal -81.2% | UO-31 renal -98.1% | TK-10 renal -96.4% | ACHN renal -98.3% | CAKI-1 renal -98.4% | CCRF-CEM leukemia -74.8% | MOLT-4 leukemia -43%

— PubChem BioAssay (NCI)
